ADAM10 inh: inhibitors of human ADAM10 | actives 0.62% (n = 370,000) | O14672 | inhibition, % at 7 µM | AID 720582 | recombinant ADAM10, EDANS/DABCYL FRET peptide cleavage, 3 h;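 active = inhibition above a per-campaign cutoff equal to the mean of compounds falling between control-based bounds plus 3 SD, cut at about 20% in these data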;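 also: 0% = DMSO wells while the 100% control is not disclosed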
ADAM17 inh: inhibits human ADAM17. P78536. recombinant ADAM17, EDANS/DABCYL FRET peptide cleavage. inhibition, % at 6.95 µM. actives 0.83% (n = 370,000). AID 720648;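 active = inhibition above the mean of compounds lying between control limits plus 3 SD, set per campaign, cut at about 8.5% in these data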;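 also: 0% = DMSO-only wells as the low control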
Target sequence (P78536 215-824 limits assumed): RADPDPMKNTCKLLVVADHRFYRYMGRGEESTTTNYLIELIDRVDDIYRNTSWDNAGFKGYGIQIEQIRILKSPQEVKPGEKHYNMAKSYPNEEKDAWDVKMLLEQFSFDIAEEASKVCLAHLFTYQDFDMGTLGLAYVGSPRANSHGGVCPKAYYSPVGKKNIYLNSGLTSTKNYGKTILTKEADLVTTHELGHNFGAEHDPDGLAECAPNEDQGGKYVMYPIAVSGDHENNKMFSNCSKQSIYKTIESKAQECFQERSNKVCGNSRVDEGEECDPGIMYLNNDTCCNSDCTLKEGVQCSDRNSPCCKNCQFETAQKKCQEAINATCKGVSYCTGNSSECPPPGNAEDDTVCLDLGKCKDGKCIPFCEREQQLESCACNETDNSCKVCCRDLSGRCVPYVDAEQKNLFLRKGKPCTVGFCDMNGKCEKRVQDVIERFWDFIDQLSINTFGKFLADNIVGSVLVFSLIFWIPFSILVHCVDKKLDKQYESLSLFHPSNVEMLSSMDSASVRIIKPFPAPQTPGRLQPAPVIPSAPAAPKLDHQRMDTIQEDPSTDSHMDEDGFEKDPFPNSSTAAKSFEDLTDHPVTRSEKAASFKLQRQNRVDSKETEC
proKLK7 act: proKLK7 (human) activation, primary screen; P49862; purified proKLK7, EDANS-DABCYL substrate fluorescence; 100% is mature enzyme control, 0% vehicle; activation, % at 7 µM; actives 0.9% (n = 370,000);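 active = activation above the mean of all tested compounds plus 3 SD, computed per campaign excluding outliers beyond control limits, cut at about 13% in these data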
FAS-TE inh: inhibitors of human fatty acid synthase thioesterase domain; P49327; recombinant FAS-TE, OMFH fluorogenic substrate, fluorescence endpoint; inhibition, % at 15 µM; actives 0.67% (n = 360,000);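 active = compounds whose normalised, plate-corrected inhibition of enzyme fluorescence in the single-dose primary screen is 50% or more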;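 also: 0% = DMSO with enzyme and 100% = substrate without enzyme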
GRIN3A LBD mod: modulates the human NR3A ligand-binding domain; NR3A LBD differential scanning fluorimetry, Tm shift; 0% = protein alone, 100% = glycine-bound protein; Tm shift relative to glycine control, % at 25 µM; actives 2.5% (n = 340,000); AID 1259313;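 active = melting temperature shift of at least 10% of the positive control shift, at one fixed dose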
ADAM10 confirm: confirmation of inhibitors of human ADAM10. shares compounds with ADAM10 inh. ADAM10 QFRET peptide cleavage, EDANS fluorescence. inhibition, % at 6.95 µM. actives 1% (n = 2,100). AID 743208;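 active = inhibition above about 20% chosen separately for each screening run, limit read from the data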;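 also: 0% = DMSO wells and 100% = marimastat wells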
ADAM17 counter: ADAM17 inhibition, counter-screen for ADAM10 exosite hits | actives 0.5% (n = 2,100) | shares compounds with ADAM10 inh | inhibition, % at 6.95 µM | AID 743214 | ADAM17 QFRET peptide cleavage, EDANS fluorescence;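 active = mean triplicate inhibition above the solvent-only control wells' mean plus 3 SD, cut at about 12% in these data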;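 also: 0% = DMSO wells and 100% = marimastat wells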
The depositor's hits bear a star; i = inactive; x = not tested or not shown. Shown are actives, neighbours in structure and some others; about 4.6% of the full set was active somewhere.

SMILES	ADAM10 inh	ADAM17 inh	proKLK7 act	FAS-TE inh	GRIN3A LBD mod	ADAM10 confirm	ADAM17 counter
CCOc1ccc(NC(=O)CSc2nnc(-c3cc(C)[nH]n3)n2N)cc1	-4	-2	0	-4	-2	x	x
CC(CC(=O)Nc1ccc2c(c1)c(=O)n(C)n2Cc1ccc(F)cc1)c1ccccc1 (stereo not given)	i	i	3	1	x	x	x
CCCn1c(C(CO)Nc2nc(-c3cccc(Br)c3)cs2)nc2ccccc21 (stereo not given)	22*	9	-1	11	-1	10	3
O=C(COc1ccc(Cl)cc1Cl)OCC(=O)N1CCCc2ccccc21	21*	8	0	37	-12	4	0
CN1c2ccc(C#CC3CC3)cc2[C@@H]2[C@@H](CCN2C(=O)C2CCOCC2)[C@H]1CO	-28	-8	0	x	x	x	x
N#Cc1nc(COc2ccc(Br)cc2)oc1N1CCCC1	21*	5	-1	20	0	2	0
N#Cc1c(-c2ccccc2)c(-c2ccccc2)n(Cc2ccco2)c1NC(=O)c1cccs1	20*	7	-10	40	-4	21*	7
O=C(N/C=N/OCc1ccc(Cl)cc1Cl)NOCc1ncc(C(F)(F)F)cc1Cl	20*	11*	1	4	0	11	3
O=C(O)c1sc2cc(C(F)(F)F)cnc2c1-c1cccs1	-56	-19	3	-3	4	x	x
CC(=O)c1ccc2c3c(cccc13)CC2	-176	-59	-11	1	4	x	x
CCOc1ccc(N2CC(C(=O)Nc3cccc(S(=O)(=O)N4CCCCC4)c3)CC2=O)cc1 (stereo not given)	22*	5	0	6	-17	1	0
O=C1C(=C2SCCCS2)CC/C1=C\c1ccc(F)cc1	-5	-2	1	26	-2	x	x
O=C(c1ccc(C#CC2(O)CCCCC2)cc1)N1CCN(C(c2ccccc2)c2ccccc2)CC1	25*	4	1	16	12*	6	2
CCOC(=O)C1CCCN(C(=O)c2cccc(S(=O)(=O)N(C)c3ccc(OC)cc3)c2)C1 (stereo not given)	1	-1	0	-2	0	x	x
COC(=O)[C@]12C[C@H](CC(=O)NCCc3ccccc3OC)C(=O)N(Cc3cccc4ccccc34)C1=C[C@H](C1CCCC1)O[C@@H]2C	25*	7	0	x	x	10	3
CC(=O)c1cccc(NC(=O)c2cc(-c3ccco3)nc3ccccc23)c1	-237	-81	-5	6	-5	x	x
C[C@@H](O)C(C(=O)N1CCNCC1)n1cc([C@@H](N)CCCCN)nn1 (stereo not given in full)	22*	3	0	-14	0	3	0
COc1cc(/C=N/NC(=O)c2cc(-c3cccc(OC(C)C)c3)nc3ccccc23)ccc1O	28*	7	-1	17	11*	9	4
COc1cc(-n2c(C)cc(O)cc2=O)ccc1Cl	2	-1	0	x	x	x	x
O=C(Nc1ccc(F)cc1F)N1CCC(c2nc3ccccc3o2)CC1	-6	0	0	0	-1	x	x
Cc1ccc(C(=S)NCS(=O)(=O)c2ccc(C)cc2)cc1	26*	7	0	4	1	21*	7
CC(=O)c1ccc(NC(=S)NC(C)c2ccc(Cl)cc2Cl)cc1 (stereo not given)	24*	8	1	40	22*	4	1
Cc1cccc(OCC(=O)Nc2cccc(O)c2)c1	-6	0	0	-8	-26	x	x
COc1ccccc1CN[C@@H]1CC[C@@]23CCCN2C(=O)CCC[C@H]3C1	-10	-7	x	x	x	x	x
CCCCOc1ccccc1C(=O)NNC(=S)NC(=O)c1ccccc1[N+](=O)[O-]	27*	8	1	2	-5	7	2
SMILES	ADAM10 inh	ADAM17 inh	proKLK7 act	FAS-TE inh	GRIN3A LBD mod	ADAM10 confirm	ADAM17 counter
CCc1ccc(NC(=O)c2ccc(F)c(S(=O)(=O)N(CC)c3ccccc3)c2)cc1	20*	3	0	22	2	3	0
COc1ccc(Nc2nc(NCc3cccs3)nc3ccsc23)cc1OC	-6	1	0	1	x	x	x
CC(=O)N1CCCN(C(=O)CCn2nnc3ccccc32)CC1	-8	0	-1	x	x	x	x
COc1ccc(OCC(=O)NNC(=O)c2ccc3c(=O)n4c(nc3c2)CCC4)cc1	71*	-1	0	-4	1	2	0
CCCCCCOc1ccc(N2C(=O)CC(S/C(N)=N/N=C(\C)c3cccs3)C2=O)cc1 (stereo not given)	6	-4	0	13	9	x	x
CN(CCc1ccccc1)C(=O)c1ccc(NC(=O)Cc2cccc(NC(=O)C3CCN(C(=O)CCc4ccccc4)CC3)c2)cc1	12	4	0	7	9	x	x
CC(C)(C)c1ccc(C(=O)Nc2cc(Cl)c(Cl)cc2C(=O)O)cc1	20*	2	x	x	x	3	0
O=C(N[C@@H](Cc1ccccc1)C(=O)OCc1ccccc1)c1nc[nH]c1C(=O)N1CCc2ccccc2C1	20*	9.3*	0	16	-31	3	2
O=C(C(=O)N1CCN(S(=O)(=O)c2ccc(C(F)(F)F)cc2)CC1)c1cccc(C(F)(F)F)c1	1	0	0	x	x	x	x
COC(=O)c1ccc(NC(=S)NCCc2ccc(OC)cc2)cc1	15	3	0	-1	10	x	x
Cc1ccc(S(=O)(=O)N(C)[C@H]2C[C@H]3c4cc(-c5ccccc5C)ccc4CCN3C[C@H]2[C@H](C)O)cc1	-14	-2	6	x	x	x	x
COc1cc(O)c2c(=O)c3c(O)ccc(O)c3oc2c1	83*	2	11	-4	-3	3	0
CCC(NS(=O)(=O)c1ccc(C)cc1)C(=O)N1CCN(c2ccccn2)CC1 (stereo not given)	80*	-1	0	-1	2	2	1
CC(=O)c1ccc(NC(=O)COC(=O)c2ccccc2N=Nc2ccc(N(C)C)cc2)cc1	22*	8	0	25	-18	1	1
COc1ccc(C(=O)NCCc2c[nH]c3ccc(OC)cc23)cc1	-2	-3	0	-2	7	x	x

Source: PubChem (several laboratories)
